In PubChem BioAssay:

Target: Alpha-bungarotoxin (Bungarus multicinctus) (UniProt P60615)
Test: compounds binding labelled alpha-BTX control protein – biochemical, small-molecule microarray, Alexa647 label, 635/667 nm fluorescence, artefact control for SMM control protein annotation, profiling panel (AID 1117)
Conditions: alpha-BTX-A647 binding fluorescence, higher = more signal

Sequence of Alpha-bungarotoxin (Bungarus multicinctus) (P60615 whole entry, looked up): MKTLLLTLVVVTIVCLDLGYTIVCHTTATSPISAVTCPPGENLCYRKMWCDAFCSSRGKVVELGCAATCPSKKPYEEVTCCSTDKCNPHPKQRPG

SMILES | composite z-score
O=C1O[C@H](Cc2ccccc2)[C@@H]2[C@H]3C=CCCC=C3CN2[C@H]1Cc1ccc(O)cc1 | -0.224
CN1C(=O)[C@@H]2[C@@H](CC(COc3ccccc3)=C3[C@@H](CCc4ccccc4)OB(O)C[C@@H]32)C1=O | 1.4
CCOC(=O)C[C@H]1[C@H](OC(=O)Cc2ccc3c(c2)OCO3)[C@@H](NC(=O)Cc2ccc(OC)cc2)c2cc(OCCCO)ccc2N1C(=O)Cc1ccc(OC)cc1 | -0.105
CN(C)CCCNC(=O)[C@@]1(Cc2ccccc2I)c2ccccc2C(=O)N(C2CCCCC2)[C@H]1c1ccc(CO)cc1 | 2.57
CCCCC(=C=CC[C@H](O)c1ccc(CO)o1)CCO | 0.221
COC(=O)[C@@]1(Cc2ccc(F)cc2)[C@H]2c3cc(C(=O)N(C)C)n(C)c3C[C@H]2CN1C(=O)c1ccccc1 | 0.0278
CC1CC/C=C\[C@H]2OC34C=CCN(c5ccc(Cl)cc5)C(=O)[C@H]3N(CCCCCCO)C(=O)[C@]4(C)C2C(=O)O1 (stereo not given in full) | -0.856
O=C1C[C@]2(c3ccc([N+](=O)[O-])cc3)C(=O)N(C3CC3)c3cc(CO)ccc3[C@H]2N1C1CCCCC1 | 0.637
CCCC[C@H]1C[C@@H]1[C@@H]1N(C(C)=O)[C@H](c2cccc(OC)c2)CC12CC2 | 0.154
Cc1ccc(S[C@]2(C(=O)NCC(F)(F)F)CC(=O)N(Cc3ccccc3C(F)(F)F)[C@@H]2c2ccc(CO)cc2)cc1 | -0.693
Cc1ccc(S[C@]2(C(=O)NCCCN(C)C)CC(=O)N(C3Cc4ccccc4C3)[C@@H]2c2ccc(CO)cc2I)cc1 | 0.651
N#Cc1ccc(C(O)C2C=CC3C(=O)NC(=O)C3N2Nc2ccc(Cl)cc2Cl)cc1 (stereo not given) | 0.531
O=C1O[C@@H](c2ccccc2)[C@@H](c2ccccc2)N2[C@@H](c3ccccc3OCCO)[C@]3(C(=O)Nc4ccc(C#CCCO)cc43)[C@@H](C(=O)NC[C@H](O)c3ccccc3)[C@H]12 | 2.55
COc1ccc([Si](C)(C)[C@@H]2[C@@H](CC(=O)N3Cc4ccccc4C[C@H]3CO)O[C@]3(C(=O)N(Cc4ccc(N5CCOC5=O)cc4)c4ccccc43)[C@H]2C)cc1 | 1.42
COc1ccccc1CN1C(=O)c2ccccc2[C@](Cc2ccccc2I)(C(=O)NCC(C)C)[C@@H]1c1ccc(CO)cc1 | 0.237
CC(C)(C)OC(=O)CC[C@@]1(C(=O)NCCN2CCOCC2)N=C(c2ccc(OCCCO)cc2)O[C@@H]1c1ccccc1CN=[N+]=[N-] | 0.519
CC(C)=CCCC(C)=CC(O)C1C=CC2C(=O)NC(=O)C2N1Nc1ccccn1 (stereo not given) | 1.2
CC(C)N1C(=O)c2ccccc2[C@](C)(C(=O)NCC(F)(F)F)[C@@H]1c1ccc(CO)cc1 | -0.573

SMILES | composite z-score
Cc1ccc(S[C@]2(C(=O)NCc3ccccc3)CC(=O)N(Cc3ccccc3C(F)(F)F)[C@@H]2c2ccc(CO)cc2)cc1 | -0.191
Cc1ccccc1C(O)C1C=CC2C(=O)N(c3ccccc3)C(=O)C2N1Nc1ccccc1 (stereo not given) | 1.1
O=C1OCCC=C[C@H]2OC34C=CCN(c5ccc6ccccc6c5)C(=O)[C@H]3N(CCO)C(=O)[C@@H]4C12 (stereo not given in full) | 0.0797
COCCCNC(=O)[C@@H]1c2ccccc2C(=O)N(Cc2ccc(OC(F)(F)F)cc2)[C@H]1c1ccc(CO)cc1 | 0.516
CCC(CC)C(O)C1C=CC2C(=O)N(c3ccccc3)C(=O)C2N1Nc1ccccc1F (stereo not given) | 1.39
C=C1C(=O)C=C2CN(C(=O)c3ccccc3)[C@@](Cc3ccc(OC)cc3)(C(=O)OC)[C@@H]12 | 1.2
O=C(NC1CC1)[C@@H]1c2ccccc2C(=O)N(Cc2cc(C(F)(F)F)cc(C(F)(F)F)c2)[C@H]1c1ccc(CO)cc1 | 0.955
COC(=O)c1cccc([C@H]2OC(=CC(=O)OC(C)C)C[C@@H](c3cccc(C(=O)OC)c3)O2)c1 | 0.866
COc1cc(C(O)C2C=CC3C(=O)N(c4ccccc4)C(=O)C3N2Nc2ccccc2F)cc(OC)c1OC (stereo not given) | 0.983
COCCOC(=O)N1C(=O)[C@@]2(c3cc(C#CCC(C(=O)OC)C(=O)OC)ccc31)[C@H](c1ccc(O)cc1)N1[C@H](c3ccccc3)[C@H](c3ccccc3)OC(=O)[C@H]1[C@@H]2C(=O)Nc1nc2ccccc2s1 | 2.23
COc1ccc([Si](C)(C)[C@@H]2[C@@H](CC(=O)N(CCO)Cc3ccccc3)O[C@]3(C(=O)N(Cc4ccc(N5C(=O)c6cccc7cccc5c67)cc4)c4ccccc43)[C@H]2C)cc1 | 2.24
C[C@@H]1ON(c2ccc(I)cc2)[C@H](c2cccc(NC(=O)OCC3c4ccccc4-c4ccccc43)c2)[C@H]1C(=O)N1C(=O)OC[C@H]1Cc1ccccc1 | -0.0652
COCCOC(=O)N1C(=O)[C@@]2(c3cc(C#CCC(C(=O)OC)C(=O)OC)ccc31)[C@H](C(=O)Nc1nc3ccccc3s1)[C@H]1C(=O)O[C@H](c3ccccc3)[C@H](c3ccccc3)N1[C@@H]2c1ccc(O)cc1 | 1.63
COc1ccc(C(O)C2C=CC3C(=O)N(c4ccccc4)C(=O)C3N2Nc2ccc([N+](=O)[O-])cc2)c2ccccc12 (stereo not given) | 2.54
COc1ccc(C(=O)Nc2ccc3c(c2)[C@@]2(O[C@H](CCO)[C@@H]([Si](C)(C)c4ccc(OC)cc4)[C@@H]2C)C(=O)N3Cc2ccccc2)cc1 | 0.399
[N-]=[N+]=Nc1ccccc1[C@@H]1OC(c2ccc(OCCCO)cc2)=N[C@]1(CCS(=O)(=O)c1ccccc1)C(=O)NCC(O)CO (stereo not given in full) | 0.534
COC(=O)[C@@]1(Cc2ccccc2)[C@H]2c3cc(C(=O)N(C)C)n(Cc4ccc(S(C)(=O)=O)cc4)c3C[C@H]2CN1C(=O)c1ccccc1 | 0.548
